Assay results from PubChem BioAssay (NCATS).
Calls of active or inactive are those of the source. No rule for the calls is given here.

What follows are molecules tested on HIV-1 nucleocapsid protein NCp7 (binding to TG oligonucleotide) (assay: HIV Nucleocapsid (AID 346;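 also: potency is for inhibitors that block NC binding and lower polarization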)). Details: HIV-1 NC / fluorescein-TGTGTGTG probe, fluorescence polarization.
Outline: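 HIV-1 NC (100 nM) binding to fluorescein-labelled ssDNA TG4xF (10 nM) in Hepes pH 7.5, 250mM NaCl, 1uM ZnCl2, TCEP and 2-mercaptoethanol; compounds pin-transferred, 1 hr room temperature, fluorescence polarization read on CCD imager.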
Potency is read from the fitted curve at half-maximal effect.

Row | Structure (SMILES) | Potency
1 | O=S(=O)(c1ccccc1)N1CCC2(CC1)CN(Cc1ccccc1)C2 | > 20 µM (inactive)
2 | COCCn1c(=O)c(CCc2ccccc2)nc2cnc(Oc3ccc(OC)cc3)nc21 | > 20 µM (inactive)
3 | COc1ccccc1CNc1ccnc(-c2cccnc2)n1 | > 20 µM (inactive)
4 | CN(C)c1ncc2nc(-c3cccs3)c(=O)n(CCC#N)c2n1 | 0.319 µM (active)
5 | O=C(c1csnn1)N1CCC[C@@]2(CCN(c3ccccn3)C2)C1 | > 20 µM (inactive)
6 | COc1ccccc1CN1CCC2(CC1)CCN(C(=O)c1cccn1C)CC2 | > 20 µM (inactive)
7 | COc1cccc(Cn2c(=O)c(-c3ccc(F)c(F)c3)nc3cncnc32)c1 | > 20 µM (inactive)
8 | CCNc1ncc2nc(C)c(=O)n(C)c2n1 | > 20 µM (inactive)
9 | N#Cc1cccc(-c2cncnc2NCc2cccs2)c1 | > 20 µM (inactive)
10 | COCC(=O)N1CCC2(CC1)CCN(c1ccccn1)CC2 | > 20 µM (inactive)
11 | O=c1c(-c2cccc(Cl)c2)nc2cncnc2n1-c1ccccc1 | > 20 µM (inactive)
12 | Cc1cccc(CNc2ncnc3ccc(-c4cccnc4)cc23)c1 | > 20 µM (inactive)
13 | CN1CCN(c2ccnc(-c3ccoc3)n2)CC1 | > 20 µM (inactive)
14 | Cc1ccccc1-c1nc(NCc2cccs2)c2ccccc2n1 | > 20 µM (inactive)
15 | O=C(Nc1cccc(F)c1)N1CCC2(CC1)CCN(C(=O)c1cnccn1)CC2 | > 20 µM (inactive)
16 | Cc1cccc(CNc2cc(-c3ccccc3CN(C)C)ncn2)c1 | > 20 µM (inactive)
17 | c1ccc(-c2ccc(N3CC4(CCNCC4)C3)cc2)cc1 | > 20 µM (inactive)
18 | COCC(=O)N1CCC[C@@]2(CCN(C(=O)Nc3cccc(C#N)c3)C2)C1 | > 20 µM (inactive)
19 | COc1ccc(-c2nc3cnc(N4CCN(C)CC4)nc3n(CCc3ccccc3)c2=O)cc1 | > 20 µM (inactive)
20 | Cc1noc(C)c1-c1ccc2ncnc(NC3CCNCC3)c2c1 | > 20 µM (inactive)

Row | Structure (SMILES) | Potency
21 | COc1ccc(NC(=O)N2CC3(CCN(C(=O)c4cnccn4)CC3)C2)cc1 | > 20 µM (inactive)
22 | COc1ccc(CNc2ncnc3ccc(-c4cccnc4)cc23)c(OC)c1 | > 20 µM (inactive)
23 | CN(C)c1ncc2ncc(=O)n(CCC#N)c2n1 | > 20 µM (inactive)
24 | COc1ccc(NC(=O)N2CCC3(CC2)CCN(C(=O)c2cc(C(F)(F)F)cc(C(F)(F)F)c2)CC3)cc1 | > 20 µM (inactive)
25 | c1ccc(Nc2nc(-c3ccoc3)nc3ccccc23)cc1 | > 20 µM (inactive)
26 | COC(=O)N1CCC[C@@]2(CCN(c3ccccc3)C2)C1 | > 20 µM (inactive)
27 | COc1ccc2[nH]cc(CCNc3nc(-c4ccoc4)nc4ccccc34)c2c1 | > 20 µM (inactive)
28 | COc1ccc(Oc2ncc3nc(-c4cccs4)c(=O)n(Cc4cccs4)c3n2)cc1 | > 20 µM (inactive)
29 | CN(C)c1ccc(-c2cncnc2NCCN2CCOCC2)cc1 | > 20 µM (inactive)
30 | Cn1c(=O)c(-c2ccccc2)nc2cnc(N3CCOCC3)nc21 | > 20 µM (inactive)
31 | O=c1cnc2cnc(OCc3ccccc3)nc2n1CCc1ccccc1 | > 20 µM (inactive)
32 | COc1ccc(Oc2ncc3ncc(=O)n(Cc4cccs4)c3n2)cc1 | > 20 µM (inactive)
33 | COc1ccccc1-c1nc(NCc2cccnc2)c2ccccc2n1 | > 20 µM (inactive)
34 | O=c1c(-c2cccs2)nc2cnc(N3CCOCC3)nc2n1Cc1ccc(F)cc1 | > 20 µM (inactive)
35 | CCNc1ncc2nc(-c3ccc(F)cc3)c(=O)n(CCC#N)c2n1 | > 4 µM (inactive)
36 | COCC(=O)N1CCC2(CC1)CCN(c1cccc(-c3ccccc3)c1)CC2 | > 20 µM (inactive)
37 | COc1ccc(NC(=O)N2CC[C@@]3(CCCN(C(=O)c4ccc(OC)cc4)C3)C2)cc1 | > 20 µM (inactive)
38 | O=C(c1cccc(F)c1)N1CCC2(CC1)CN(C(c1ccccc1)c1ccccc1)C2 | > 20 µM (inactive)
39 | N#Cc1ccccc1-c1cncnc1NCc1cccnc1 | > 20 µM (inactive)
